For test [1], the target named is Rap guanine nucleotide exchange factor 3 (Homo sapiens) (UniProt O95398). Kind of test: Confirmatory qHTS for antagonist of cAMP-regulated guanine nucleotide exchange factor 3 (EPAC1) (AID 1645880). Further: nearly all actives have a fitted effect of over 55% in size. Further: potency means the concentration at half of the fitted maximal effect.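 On activity, negative = inhibition: plate controls were DMSO only for no effect and full effect of the ATA control for full effect.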 The conditions noted are these: EPAC1 Rap1B-BODIPY-GDP exchange, fluorescence; activity, negative = inhibition: at 115 µM (top of the series). The essentials:
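Released BODIPY-GDP fluoresces less than Rap1-bound BODIPY-GDP; the signal is followed at 480/540 nm at 5-min intervals over 30 min, after 5 min at room temperature. Reactions contain 100 nM EPAC1, 250 nM RAP1B-BODIPY-GDP and 50 uM GDP; results are normalized to ATA and DMSO.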

For test [2] the target is unchanged. The experiment in a line: Confirmatory qHTS for agonist of cAMP-regulated guanine nucleotide exchange factor 3 (EPAC1) (AID 1645881).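 Further: EPAC1 catalysed release of BODIPY-GDP from Rap1B seen as fluorescence loss; 100% = effect of cAMP agonist control; nearly all actives have a fitted effect of over 75% in size.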 The conditions noted are these: EPAC1 Rap1B BODIPY-GDP exchange fluorescence; series mostly up to 154 µM. A general note: Quantitative high-throughput screening tests each substance at several concentrations.
For test [3], the target named is Rap guanine nucleotide exchange factor 4 (Homo sapiens) (UniProt Q8WZA2). Kind of test: Confirmatory qHTS for agonist of cAMP-regulated guanine nucleotide exchange factor 4 (EPAC2) (AID 1645884).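 Further: nucleotide exchange releases bodipy-GDP from Rap1 and this lowers its fluorescence; on the % scale 0 is the no-effect control and ±100 the full control effect; nearly all actives have a fitted effect of over 65% in size.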 The conditions noted are these: EPAC2 GEF activity, Rap1B-BODIPY-GDP fluorescence; series mostly up to 154 µM.
The target is the same in test [4]. Kind of test: Confirmatory qHTS for antagonist of cAMP-regulated guanine nucleotide exchange factor 4 (EPAC2) (AID 1645885). Further: nearly all actives have a fitted effect of over 25% in size. Further: potency means the concentration at half of the fitted maximal effect. On activity change, negative = inhibition: on the % scale 0 is the no-effect control and ±100 the full control effect. To be noted: EPAC2 Rap1B-BODIPY-GDP exchange fluorescence, biochemical; series mostly up to 12.7 µM.
Test [5] deals with Rap guanine nucleotide exchange factor 3 (Homo sapiens) (UniProt O95398). The experiment in a line: Counterscreen qHTS for antagonist of cAMP-regulated guanine nucleotide exchange factor 3 (EPAC1) (AID 1645888). Further: % of control where 0% means no effect. To be noted: Rap1B-BODIPY-GDP nucleotide exchange, fluorescence; series mostly up to 154 µM. The method, boiled down: (§1)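 Rap1B-BODIPY-GDP 250 nM + GDP 50 uM; cpds 7-pt, final 9.74 nM–152 uM (activator mode) or from 7.32 nM upwards (inhibitor mode); RT; FI 480/540 nm at 5 and 30 min, then ± cAMP, reread.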
(In general: The purpose of a counterscreen is to sort out artefacts and off-target activity.)

Test [6] shares this target. The experiment in a line: Counterscreen qHTS for agonist of cAMP-regulated guanine nucleotide exchange factor 3 (EPAC1) (AID 1645889). Further: nearly all actives have a fitted effect of over 40% in size. Further: potency means the concentration at half of the fitted maximal effect. On activation: % of control where 0% means no effect. The conditions noted are these: EPAC1 Rap1B-BODIPY-GDP exchange, fluorescence; series mostly up to 154 µM. The method, boiled down: as §1

Inconclusive results are not listed. Values without a mark were called inactive. Calls of active or inactive are those of the source. The call rests on the fitted dose curve; in most records, active means well fitted curve in the direction sought with a large enough effect; inconclusive means small, poorly fitted or top-dose-only effect, or another doubt; inactive means no such curve, though single readings can be large; an effect the other way counts as inactive or inconclusive.

Rap guanine nucleotide exchange factor 3 (Homo sapiens), sequence (O95398 whole entry, looked up): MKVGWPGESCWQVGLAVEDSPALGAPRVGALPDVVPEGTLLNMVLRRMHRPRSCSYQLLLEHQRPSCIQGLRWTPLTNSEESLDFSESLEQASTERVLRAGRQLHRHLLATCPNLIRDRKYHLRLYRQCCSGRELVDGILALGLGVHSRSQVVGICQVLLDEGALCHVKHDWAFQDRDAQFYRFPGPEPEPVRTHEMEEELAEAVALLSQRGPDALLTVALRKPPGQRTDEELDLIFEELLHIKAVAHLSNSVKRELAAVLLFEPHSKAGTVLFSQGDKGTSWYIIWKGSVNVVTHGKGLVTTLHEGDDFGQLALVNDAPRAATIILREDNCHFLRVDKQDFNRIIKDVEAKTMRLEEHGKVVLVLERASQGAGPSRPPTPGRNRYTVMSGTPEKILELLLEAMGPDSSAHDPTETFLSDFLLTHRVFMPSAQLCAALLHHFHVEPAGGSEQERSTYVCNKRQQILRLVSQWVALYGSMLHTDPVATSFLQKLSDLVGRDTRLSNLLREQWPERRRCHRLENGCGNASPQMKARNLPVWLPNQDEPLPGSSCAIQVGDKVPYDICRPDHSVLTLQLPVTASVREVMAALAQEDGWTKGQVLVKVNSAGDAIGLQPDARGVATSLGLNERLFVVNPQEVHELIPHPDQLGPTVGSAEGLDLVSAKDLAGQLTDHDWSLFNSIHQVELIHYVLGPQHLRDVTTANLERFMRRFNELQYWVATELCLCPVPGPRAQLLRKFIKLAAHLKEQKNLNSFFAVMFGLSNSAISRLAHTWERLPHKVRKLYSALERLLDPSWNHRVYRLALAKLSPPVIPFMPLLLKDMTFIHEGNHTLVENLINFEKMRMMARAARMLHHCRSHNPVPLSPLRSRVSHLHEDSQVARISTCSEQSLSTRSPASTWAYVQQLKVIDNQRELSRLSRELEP
Rap guanine nucleotide exchange factor 4 (Homo sapiens), sequence (Q8WZA2 whole entry, looked up): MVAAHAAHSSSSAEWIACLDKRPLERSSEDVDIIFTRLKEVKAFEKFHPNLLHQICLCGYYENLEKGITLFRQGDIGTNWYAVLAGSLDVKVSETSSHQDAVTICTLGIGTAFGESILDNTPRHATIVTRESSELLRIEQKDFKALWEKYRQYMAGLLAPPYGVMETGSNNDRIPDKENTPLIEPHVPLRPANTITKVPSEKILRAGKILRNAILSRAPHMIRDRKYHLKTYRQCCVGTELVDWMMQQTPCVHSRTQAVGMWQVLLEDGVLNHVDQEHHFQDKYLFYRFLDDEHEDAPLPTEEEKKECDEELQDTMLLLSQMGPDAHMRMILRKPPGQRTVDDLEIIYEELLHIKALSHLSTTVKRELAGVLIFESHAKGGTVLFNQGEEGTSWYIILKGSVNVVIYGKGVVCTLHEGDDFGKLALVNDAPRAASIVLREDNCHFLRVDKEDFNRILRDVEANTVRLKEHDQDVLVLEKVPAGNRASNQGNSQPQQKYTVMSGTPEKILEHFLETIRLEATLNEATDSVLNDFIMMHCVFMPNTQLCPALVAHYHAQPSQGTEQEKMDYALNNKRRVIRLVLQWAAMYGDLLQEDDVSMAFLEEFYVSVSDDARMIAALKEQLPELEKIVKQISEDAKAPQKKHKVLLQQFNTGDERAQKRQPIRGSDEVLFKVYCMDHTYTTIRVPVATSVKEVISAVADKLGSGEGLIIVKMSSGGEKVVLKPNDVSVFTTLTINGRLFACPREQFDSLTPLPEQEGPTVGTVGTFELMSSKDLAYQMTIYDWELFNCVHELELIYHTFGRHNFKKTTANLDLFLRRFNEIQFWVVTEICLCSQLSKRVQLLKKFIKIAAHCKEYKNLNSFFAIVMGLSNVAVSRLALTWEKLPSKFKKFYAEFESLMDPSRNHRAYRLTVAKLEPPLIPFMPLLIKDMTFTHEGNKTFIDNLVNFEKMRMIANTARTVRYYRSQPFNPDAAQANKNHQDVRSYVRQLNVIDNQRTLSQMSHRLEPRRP

With `O=C(C1=C(O)C(=O)N(c2nc3ccc(Cl)cc3s2)C1c1ccco1)c1ccco1` (stereo not given), the Potency in test [1] was 16.9 µM (active). In addition, the Potency entry in test [2], in test [3], in test [4], in test [5] and in test [6] was “inactive” throughout.
In the case of `COc1cc2c(c(OC)c1OC)C(c1ccc3c(c1)OCO3)CC(=O)O2` (stereo not given), the Potency entry in test [1], in test [2] and in test [4] was “inactive” in each case. Besides, the activation in test [3] is 4.62% [at 17.1 µM, percent relative to cAMP agonist control]; in test [6], 18.7% [at 30.8 µM]. In addition, the activity change, negative = inhibition in test [5] was -9.71% [at 30.8 µM].
`Cc1ccc(C)c(NC(=O)COC(=O)COc2cccc3c2OC(C)(C)C3)c1`: the Potency entry in test [1], in test [2] and in test [4] was “inactive” throughout. For the same compound, in test [3], the activation was -3.91% [at 17.1 µM, percent relative to cAMP agonist control].
`CCSc1nc(-c2ccccc2)nc2c1CCCC2`: the Potency entry in test [1], in test [2] and in test [3] was “inactive” throughout.
For `O=C(NCc1ccco1)c1sc(=S)n2c1[nH]c(=O)c1ccccc12`, the Potency in test [1] is 14.1 µM (active). Further, the Potency entry in test [2] and in test [4] was “inactive” throughout. Moreover, the activation in test [3] is 1.94% [at 17.1 µM, percent relative to cAMP agonist control]; in test [6], -8.6% [at 30.8 µM]. Moreover, in test [5], the activity change, negative = inhibition was 3.28% [at 30.8 µM].
As to `CNC(=O)COC(=O)c1cc(-c2ccco2)nc2ccccc12`, the Potency in test [1] is 23.9 µM (active); in test [6], 50.1 µM (active). Moreover, the Potency result in test [2], in test [3], in test [4] and in test [5] was “inactive” in each case.
On to `CCOc1cc2c3c(c1)C(C)=CC(C)(C)N3C(=O)C2=O`, for which the Potency result in test [1], in test [2] and in test [4] was “inactive” in each case. Also, the activation in test [3] was -1.35% [at 17.1 µM, percent relative to cAMP agonist control]; in test [6] it was 25% [at 30.8 µM]. The activity change, negative = inhibition in test [5] was -14.8% [at 30.8 µM].
`COc1ccc2c(c1)CCC1(C)CC(=O)C(Br)=C21` (stereo not given): the Potency result in test [1], in test [2] and in test [3] was “inactive” in each case.
As to `O=C(O)C1CC(=O)N(c2ccc(OCc3c(F)cccc3Cl)cc2)C1` (stereo not given), the Potency entry in test [1], in test [2], in test [3], in test [4], in test [5] and in test [6] was “inactive” in each case.
Consider `CCCc1nc2ccc(C(=O)OC)cn2c1Cc1ccccc1`, for which the Potency entry in test [1], in test [2], in test [3], in test [5] and in test [6] was “inactive” throughout. Besides, the Potency in test [4] is 33.8 µM (active).
For the compound `CCc1nc2ccccc2c(C(=O)NCc2ccccc2)c1C`, the Potency result in test [1], in test [2] and in test [3] was “inactive” throughout.
As to `COc1ccc(N(C(=O)c2ccco2)S(=O)(=O)c2cc(OC)ccc2OC)cc1`, the Potency entry in test [1], in test [2], in test [3], in test [4], in test [5] and in test [6] was “inactive” in each case.
For the compound `COc1ccc(-c2cc(C(F)(F)F)nc(SCC(=O)N3CCCCC3C)n2)cc1OC` (stereo not given), the Potency entry in test [1], in test [2], in test [3], in test [5] and in test [6] was “inactive” throughout. In addition, in test [4], the outcome was “inactive [at 12.7 µM]”.
Take `Cc1ccccc1N=C(c1ccccc1)C1C(=O)c2ccccc2C1=O`: the Potency result in test [1], in test [2] and in test [4] was “inactive” each time. Further, the activation was 8.41% [at 17.1 µM, percent relative to cAMP agonist control] in test [3] and 13.3% [at 30.8 µM] in test [6]. Further, in test [5], the activity change, negative = inhibition is -5.51% [at 30.8 µM].
With `COC(=O)[C@H](CC(C)C)NC(=O)CC[C@H]1O[C@@H](n2ccc(=O)[nH]c2=O)[C@H](O)[C@@H]1O`, the Potency result in test [1], in test [2], in test [3], in test [4] and in test [5] was “inactive” in each case.
Regarding `CC1CCc2c(sc3nc(SCC(=O)O)n(-c4ccccc4)c(=O)c23)C1` (stereo not given), the Potency entry in test [1], in test [2] and in test [4] was “inactive” each time. In addition, the activation is -2.98% [at 17.1 µM, percent relative to cAMP agonist control] in test [3] and 5.5% [at 30.8 µM] in test [6]. For the same compound, in test [5], the activity change, negative = inhibition is -13.5% [at 30.8 µM].
`Cc1ccc(S(=O)(=O)Nc2ccc3cc([N+](=O)[O-])ccc3c2[N+](=O)[O-])cc1`: the Potency in test [1] was 21.3 µM (active). In addition, the Potency result in test [2], in test [3], in test [4], in test [5] and in test [6] was “inactive” throughout.
In the case of `Cc1cccn2cc(CCNC(=O)c3ccco3)nc12`, the Potency result in test [1], in test [2] and in test [4] was “inactive” each time. The activation is 4.04% [at 17.1 µM, percent relative to cAMP agonist control] in test [3] and 19.7% [at 30.8 µM] in test [6]. Besides, in test [5], the activity change, negative = inhibition is -20.8% [at 30.8 µM].
For the compound `O=C(COc1ccccc1/C=C\c1[nH]c(=O)[nH]c(=O)c1[N+](=O)[O-])Nc1ccccc1`, the Potency in test [1] is 10 µM (active). Further, the Potency result in test [2] and in test [4] was “inactive” each time. Moreover, the activation in test [3] was 2.16% [at 17.1 µM, percent relative to cAMP agonist control]; in test [6] it was 7.06% [at 30.8 µM]. Besides, the activity change, negative = inhibition in test [5] is 2.03% [at 30.8 µM].
`CC(C)c1nn2c(=O)cc(COC(=O)c3cccc(NC(=O)c4cccs4)c3)nc2s1`: the Potency entry in test [1], in test [2], in test [3], in test [4], in test [5] and in test [6] was “inactive” each time.
For the compound `Cc1ccc(S(=O)(=O)N2CC(C(=O)O)=CC[C@H]2c2ccc(Cl)cc2)cc1`, the Potency entry in test [1], in test [2], in test [3], in test [4], in test [5] and in test [6] was “inactive” each time.
Consider `COc1ccc(-c2ccc(C(=O)NCCN3CCOCC3)c3occc23)c(C)c1`, for which the Potency result in test [1], in test [2], in test [3], in test [4], in test [5] and in test [6] was “inactive” in each case.

The values above are taken from PubChem BioAssay (NCATS).
